Screening data deposited in PubChem by several laboratories.
A selection: hits, their analogues and other compounds. The true share with any hit is near 1.6%.
PABP1 MLLE inh = blocks PAM2 peptide binding to the PABP1 MLLE domain; P11940; GST-MLLE / FITC-PAM2 fluorescence polarization; inhibition, % at 20 µM; 360,000 compounds, 0.36% hits; AID 588489; in the data active means inhibition above about 35%, passing the limit was not always enough;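 further: plate controls were DMSO wells with GST-MLLE for no effect and wells lacking GST-MLLE protein for full effect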
PABP FP inh = blocks human PABP binding to poly(A) RNA | P11940 | fluorescence polarization | calls only at 35 µM | 290,000 compounds, 1% hits | AID 2014;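 further: calls also rest on retests at 20 µM and on dose response follow-up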
eIF4H inh = inhibitors of RNA binding by human eIF4H | eIF4H fluorescence polarization binding assay | inhibition, % at 35 µM | Q15056 | 290,000 compounds, 0.94% hits;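 further: calls also rest on retests at 20 µM and on dose response follow-up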
eIF4E 4G PPI = blocks eIF4E binding to eIF4G | TR-FRET eIF4E-eIF4GI(517-606) binding, 2 h | inhibition, % at 21.7 µM | 220,000 compounds, 0.37% hits | AID 782;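 active means inhibition above about 30%, limit read from the data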;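 further: 0% = full FRET control wells and 100% = background wells lacking eIF4GI fragment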
PERK inh = blocks human PERK kinase; 220,000 compounds, 0.17% hits; AID 1416; inhibition, % at 5.6 µM; CHO PERK-DD fusion, SEAP luminescence translation reporter;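 active means inhibition above the mean inhibition of all tested compounds plus 3 SD, set separately per screening campaign, cut at about 2.9% in these data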;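 further: PERK kinase domain activated by AP20187 dimerizer at 100 nM; 0% = DMSO with dimerizer and 100% = rapamycin at 8.4 µM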
An asterisk follows results filed as active; i = inactive; ? = inconclusive; · = not tested or not shown; + = active, no number; ! = repeats disagree; [ ] = remark or other dose. Unless noted, how the calls were made is not given here.

SMILES	PABP1 MLLE inh	PABP FP inh	eIF4H inh	eIF4E 4G PPI	PERK inh
NC(=NCc1ccc2c(c1)OCO2)NC(=O)c1ccccc1	6.8	i	4.7	68.1*	1.7
O=C(NCCO)/C(=C\c1cccs1)NC(=O)c1cccs1	-4.4	+	3.4	6.3	1.1
CC(C)CNS(=O)(=O)c1ccc(S(=O)(=O)N2CCC3(CC2)OCCO3)cc1	5.9	+	?	-2.4	-0.3
CN(C(=O)COC(=O)c1cc([N+](=O)[O-])ccc1Cl)c1ccccc1	0.3	i	-0.3	·	·
Cn1c(=O)c2c(=O)cc(N)[nH]c2n(C)c1=O	43.3*	i	44.4	-2.0	0.6
Cn1c(SCC(=O)NC(=O)NCc2ccco2)nnc1-c1ccccc1	-0.1	+	92.0*	-11.2	0.3
COC(=O)COc1ccc(S(=O)(=O)Nc2ccc3c(c2)OCO3)cc1	8.7	i	5.3	55.4*[fluorescence artefact?]	1.3
CC(/C=N\NC(=O)CN1CCN(Cc2ccccc2)CC1)=C\c1ccco1	11.5	+	?	7.9	-0.7
CSc1nc(O)c(C(c2ccccc2)c2c(O)nc(SC)[nH]c2=O)c(=O)[nH]1	7.4	i	-16.6	·	·
Cc1nnc(SCC(=O)Nc2ccc3c(c2)OCO3)n(N)c1=O	13.9	+	+	2.4	1.9
Cc1ccc(C(=O)N/C(=C\c2cn(C)c3ccccc23)C(=O)NCCCN2CCOCC2)cc1	-12.0	i	-5.3	·	·
Cc1ccc(CN2CCN(/N=C/c3sccc3C)CC2)c(C)c1	0.3	i	0.8	-12.5	0.1
CCOc1cc(-c2ccc(N)c(OCC)c2)ccc1N	85.8	+	?	12.2	0.2
COc1ccc(NC(=O)/C(C#N)=C\c2ccc(Br)o2)cc1	-9.1	+	80.1*	16.8	0.4
CC(C)Sc1nc(-c2ccccc2)cc(=O)[nH]1	8.6	i	6.5	6.3	-0.1
Cc1cc(NC(=O)c2cc(-c3ccncc3)nc3ccccc23)ccc1Br	-2.8	·	·	·	·
CC(O)(c1cccnc1)c1nc(/C=C/c2ccccc2)cs1 (centres undefined)	0.7	·	·	·	·
Oc1ccc2ccccc2c1C=Nc1ccccc1Br	-87.0	i	-3.5	·	·
Cc1ccc(NC(=O)C(C)N2CCCc3ccccc32)cc1S(=O)(=O)N1CCOCC1 (centres undefined)	-9.2	·	·	·	·
O=C(NNC(=O)c1cc2cc3ccccc3nc2s1)c1cccc(C(F)(F)F)c1	15.9	i	51.3*	-17.2	0.9
Fc1ccc(SCCc2ccncc2)cc1	42.8*!	i	-2.7	-0.8	1.5
N#C/C(=C/c1ccco1)C(N)=S	14.7	+	56.9*	-1.4	1.8
COc1ccc2c(c1)c(=O)oc1c(C)c(OCc3cc(C(=O)O)oc3C)ccc12	1.6	+	83.9	12.1	0.8
Cc1oc2cc3oc(=O)c(CCC(=O)N4C[C@H]5C[C@@H](C4)c4cccc(=O)n4C5)c(C)c3cc2c1C	7.9	i	7.5	·	·
COc1ccccc1C1CC(c2cccs2)=NN1C(=O)CCC(=O)O (centres undefined)	-26.5	i	-12.2	·	·
SMILES	PABP1 MLLE inh	PABP FP inh	eIF4H inh	eIF4E 4G PPI	PERK inh
CC(=O)Nc1ccc(S(=O)(=O)NC(C)C(=O)NC(C)c2ccccc2)cc1 (centres undefined)	48.8*	i	0.0	-1.0	0.2
CC(CCc1ccccc1)NC(=O)COC(=O)c1cccnc1Cl (centres undefined)	-37.1	·	·	·	·
O=C1CC(c2ccc(F)cc2)Cc2nc(N3CCN(c4ccccc4)CC3)ncc21 (centres undefined)	-4.6	i	-5.4	4.6	0.5
NNc1nc2sc3c(c2c(=O)n1Cc1ccccc1)CCC3	-54.3	+	64.3*	8.2	-1.7
O=C(NC(=S)Nc1ccccc1Br)c1ccc2c(c1)OCO2	32.9	i	-3.5	·	·
COc1cc(/C=C/C(=O)N2C(=O)c3cccc(N)c3C2=O)cc(OC)c1OC	-18.1	i	6.0	1.0	0.7
CC[C@]1(C(=O)OC)[C@H]2C(=O)N(Cc3ccccc3)C(=O)[C@H]2[C@H]2CN=C(SCC(=O)c3ccccc3)N21	37.8*	·	·	·	·
CCc1cc2c(=O)nc3n(c2s1)Cc1ccccc1/C3=C(/O)c1cccc([N+](=O)[O-])c1	13.9	+	51.8*	-16.8	-0.6
Cc1cc(C)n(CC(=O)c2cccc(N)c2)n1	-1.0	i	-6.5	-3.6	0.8
CCOC(=O)C1=C(C(C)=O)C(c2cccnc2)C(C#N)=C(N)O1 (centres undefined)	19.8	+	55.2*	0.0	-0.3
Cc1c2cnn(-c3ccccc3)c(=O)c2c(C)n1CCCC(=O)NCCN1CCN(C)CC1	-21.8	i	-4.7	-1.8	3.7*
Cc1ccc(C(=O)N2CCCC2(C)C(=O)NCC(C)C)cc1F (centres undefined)	10.3	·	·	·	·
O=[N+]([O-])/C=C\c1ccc(N2CCCC2)c(F)c1	-118.3	i	81.9	2.9	0.0
FC(F)(F)c1ccc(Cl)c(-n2c(-c3cc(-c4ccco4)[nH]n3)n[nH]c2=S)c1	-54.5	+	?	-6.4	0.3
CCN(CC)C(=O)CC(c1cc(OC)c(OC)c(OC)c1)c1c(OC)cc(OC)c2c(-c3ccccc3)cc(=O)oc12 (centres undefined)	-3.1	+	103.4*	34.5*	·
C(=Nn1cnnc1)c1ccc2c(c1)CCC2	-10.4	·	·	·	·
N=c1sccn1CC(=O)Nc1ccccc1Cc1ccccc1	11.8	i	5.0	-15.8	-0.1
O=C(Nc1cc(S(=O)(=O)N2CCOCC2)ccc1N1CCCCC1)c1ccccc1Br	4.3	·	·	·	·
CCOc1ccc(/C=C/C(=O)Nc2ccccc2C(F)(F)F)cc1	2.0	+	+	-1.8	1.8
CNc1sc(C(=O)c2ccccc2F)c(N)c1-c1nc2ccccc2s1	41.2*	i	12.8	-4.4	-0.9
COCCn1c(Cc2ccccc2)nnc1SCC(=O)NC1CC1	-2.4	i	7.1	·	·
CC1C/C(=C/c2ccncc2)C(=O)/C(=C/c2ccncc2)C1 (centres undefined)	5.7	i	0.9	-2.3	0.3
CC1CCCN(c2nc3ccccc3nc2C(C#N)S(=O)(=O)c2cccs2)C1 (centres undefined)	50.6*	i	34.7	11.4	0.6
CC(=O)C1C(c2ccccc2)c2c(noc2C)CC1(C)O (centres undefined)	-16.0	i	-3.3	1.8	3.2*
Clc1ccccc1C1Nc2cccc3cccc(c23)N1	6.4	?	?	·	·
O=C(Nc1ccc2c(c1)nc1n2CCN(C2CCCCC2)C1)NC1CCCCC1	·	i	1.0	-1.3	0.6
COC(=O)/C=c1/s/c(=C(/C#N)C(=O)NCc2ccccc2)n(-c2ccccc2)c1=O	-39.7	+	110.9*	-1.9	0.5
O=C(O)CSc1ccn(Cc2ccccc2)c1	10.4	·	·	·	·
N#Cc1ccc(S(=O)(=O)N2CCN(C(=O)c3cn(-c4ccccc4)nc3-c3cccnc3)CC2)cc1	11.5	·	·	·	·
CCc1ccccc1NC(=O)COc1ccc(C(=S)N2CCCC2)cc1	2.1	i	-1.6	3.5	-0.9
